Among all 5,500 compounds or so, about 2,000 (36%) were called active. Inconclusive results (about 18%) are left out. No stated cut-off is given here; in the data, active means normalized growth mostly below about 0.91 (no sharp cut-off); inconclusive means no clear call, values can overlap the other calls; inactive means mostly above about 0.92. The list shows a part of the results.
Assay: chemical genetic growth profiling, strain panel (AID 1159580);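 further: tested at 20 µM; growth read once vehicle control cultures reached saturation at 30 °C; 1 = growth at the plate median or of vehicle wells; lower values mean less growth of the strain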
Details: S. cerevisiae deletion strains, growth OD
[1] = locus YAL013W, strain DEP1, active compounds read low
[2] = locus YBR229C, strain ROT2, active compounds read low
[3] = locus YDL101C, strain DUN1, active compounds read low
[4] = locus YDR150W, strain NUM1, active compounds read low
[5] = locus YEL061C, strain CIN8, active compounds read low
[6] = locus YGR078C, strain PAC10, active compounds read low
[7] = locus YHR030C, strain SLT2, active compounds read low
[8] = locus YHR087W, strain rtc3, active compounds read low
[9] = locus YJR043C, strain POL32, active compounds read low
[10] = locus YJR075W, strain HOC1, active compounds read low
[11] = locus YLR039C, strain RIC1, active compounds read low
[12] = locus YLR058C, strain SHM2 (second series), active compounds read low
[13] = locus YLR085C, strain ARP6, active compounds read low
[14] = locus YLR262C, strain YPT6, active compounds read low
[15] = locus YML094W, strain GIM5, active compounds read low
[16] = locus YMR219W, strain ESC1, active compounds read low
[17] = locus YMR263W, strain SAP30, active compounds read low
[18] = locus YNL153C, strain GIM3, active compounds read low
[19] = locus YNL298W, strain CLA4 (second series), active compounds read low
[20] = locus YNL322C, strain KRE1, active compounds read low
[21] = locus YNR030W, strain Alg12, active compounds read low
[22] = locus YPL055C, strain LGE1, active compounds read low
[23] = locus YPL241C, strain CIN2, active compounds read low
[24] = locus YPR135W, strain CTF4, active compounds read low

Measured: normalized growth

COCc1cc(=O)n2[nH]c(C(C)(C)C)cc2n1
active: locus YJL187C, strain SWE1, active compounds read low 0.162
inactive: [1] 1.01 | [2] 0.986 | [3] 0.996 | [4] 1.04 | [5] 0.939 | [6] 1.01 | [7] 1.07 | [8] 1.01 | [9] 1.04 | [10] 1.01 | [11] 1.02 | [12] 0.988 | [13] 0.959 | [14] 1.03 | [15] 0.986 | [16] 0.996 | [17] 1.04 | [18] 1.02 | [19] 0.965 | [20] 0.999 | [21] 1.01 | [22] 1.08 | [23] 0.977 | [24] 1.14

Clc1ccc(CN2CCN(c3cccc4[nH]ccc34)CC2)cc1Cl
active: [7] 1.16 [resistant]
inactive: locus YAR019C, strain CDC15, active compounds read low 0.997 | locus YBL105C, strain PKC1, active compounds read low 0.993 | locus YBR135W, strain CKS1, active compounds read low 0.995 | locus YBR136W, strain MEC1, active compounds read low 0.994 | locus YBR160W, strain CDC28, active compounds read low 0.986 | locus YDL017W, strain CDC7, active compounds read low 0.994 | locus YDL028C, strain MPS1, active compounds read low 0.999 | [3] 0.988 | locus YDL108W, strain KIN28, active compounds read low 0.983 | locus YDL132W, strain cdc53, active compounds read low 0.993 | locus YDL214C, strain PRR2, active compounds read low 0.962 | locus YDR052C, strain DBF4, active compounds read low 0.996 | locus YDR054C, strain cdc34, active compounds read low 0.993 | locus YDR226W, strain ADK1, active compounds read low 0.984 | locus YDR477W, strain SNF1, active compounds read low 0.972 | locus YER123W, strain YCK3, active compounds read low 0.917 | locus YER133W, strain GLC7, active compounds read low 0.977 | locus YFL009W, strain cdc4, active compounds read low 0.986 | locus YFL029C, strain CAK1, active compounds read low 0.994 | locus YFR003C, strain YPI1, active compounds read low 0.992 | locus YFR019W, strain FAB1, active compounds read low 0.971 | locus YFR028C, strain CDC14, active compounds read low 0.991 | locus YGR040W, strain KSS1, active compounds read low 0.962 | locus YGR052W, strain FMP48, active compounds read low 1.1 | locus YGR092W, strain DBF2, active compounds read low 0.942 | locus YHR079C, strain IRE1, active compounds read low 1.11 | locus YHR082C, strain KSP1, active compounds read low 1.09 | locus YHR205W, strain SCH9, active compounds read low 0.974 | locus YIL147C, strain SLN1, active compounds read low 0.992 | locus YJL095W, strain BCK1, active compounds read low 1.1 | locus YJL128C, strain PBS2, active compounds read low 0.946 | locus YJL157C, strain FAR1, active compounds read low 0.968 | locus YJR016C, strain ILV3, active compounds read low 0.993 | locus YJR066W, strain TOR1 (second series), active compounds read low 0.958 | locus YJR066W, strain TOR1, active compounds read low 1.13 | locus YKL048C, strain ELM1, active compounds read low 0.988 | locus YKL067W, strain YNK1, active compounds read low 0.982 | locus YKL101W, strain HSL1, active compounds read low 0.968 | locus YKL193C, strain SDS22, active compounds read low 0.992 | locus YKL203C, strain TOR2, active compounds read low 1.04 | locus YLR113W, strain HOG1, active compounds read low 1.07 | locus YLR133W, strain CKI1, active compounds read low 0.977 | locus YLR403W, strain SFP1, active compounds read low 0.965 | locus YML070W, strain DAK1, active compounds read low 0.964 | locus YMR001C, strain CDC5, active compounds read low 0.993 | locus YMR205C, strain PFK2 (second series), active compounds read low 0.976 | locus YMR277W, strain FCP1, active compounds read low 1 | locus YNL006W, strain LST8, active compounds read low 0.999 | locus YNL020C, strain ARK1, active compounds read low 0.981 | locus YNL161W, strain CBK1, active compounds read low 0.998 | locus YNL183C, strain NPR1, active compounds read low 1.11 | locus YNL207W, strain RIO2, active compounds read low 0.993 | locus YNL222W, strain SSU72, active compounds read low 0.992 | locus YNL307C, strain MCK1 (second series), active compounds read low 0.995 | locus YOL078W, strain AVO1, active compounds read low 0.996 | locus YOL136C, strain PFK27, active compounds read low 0.974 | locus YOR061W, strain CKA2, active compounds read low 0.955 | locus YOR119C, strain RIO1, active compounds read low 1.03 | locus YOR231W, strain MKK1, active compounds read low 1.08 | locus YOR329C, strain SCD5, active compounds read low 0.999 | locus YPL031C, strain PHO85, active compounds read low 0.977 | locus YPL153C, strain RAD53, active compounds read low 0.97 | locus YPL204W, strain HRR25, active compounds read low 0.979 | locus YPL209C, strain IPL1, active compounds read low 0.997 | locus YPL256C, strain CLN2, active compounds read low 1.07 | locus YPR025C, strain CCL1, active compounds read low 0.995 | locus YPR106W, strain ISR1, active compounds read low 0.99 | locus YPR111W, strain DBF20, active compounds read low 0.992 | strain NNK1, active compounds read low 0.993 | strain TSCII, active compounds read low 1

c1ccc(CN2CCC(n3nnc4cccnc43)CC2)cc1
inactive: [1] 0.995 | [2] 1.01 | locus YCL061C, strain MRC1, active compounds read low 1.02 | [3] 0.987 | locus YDL134C, strain PPH21, active compounds read low 0.993 | [4] 0.997 | [5] 1.01 | [6] 1.01 | locus YGR229C, strain SMI1, active compounds read low 0.997 | [7] 0.995 | [8] 1.01 | [9] 1.01 | [10] 1 | [11] 1 | [12] 1.04 | [13] 0.995 | [14] 0.957 | [15] 0.984 | [16] 1 | [17] 1.01 | [18] 1.01 | [19] 0.965 | [20] 0.996 | [21] 1.01 | [22] 1.03 | [23] 0.983 | [24] 1.01

Source: PubChem BioAssay AID1159580 (chemical genetic matrix, 2015)
